Whole data set: some 25,000 sequences, median “ln(normalized median fluorescence intensity)” near 7.1, cut for the highest 2% near 10. Only a selection was taken, and the highest values are over-represented in it overall.
Test system: PfSIP2 AP2 domain 1 (GST-tagged)
Experiment: gcPBM binding intensity (ln(normalized median fluorescence intensity)); higher = stronger DNA binding
Outline: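 The highest Masliner-normalised natural-log median intensity across replicate spots of either probe orientation is reported as binding intensity. GST-tagged P. falciparum DNA-binding domains expressed in E. coli were applied for 1 h to an Agilent 4 × 180k array of primer-extended double-stranded 36-bp intergenic genomic probes plus negative controls, and bound protein was detected with Alexa488 anti-GST antibody and scanned at 488 nm.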

| Sequence | gcPBM binding intensity (ln) |
| --- | --- |
| TAAAAGATAAAATATGCATGTGTAATTTTTTTTTTT [TGCATGCA_site955] | 6.79 |
| GAAATGTGATAATATACACACACGCATATATATATA [CACACA_site4332] | 9.04 |
| TTATATAAAGAATGTACACACAGAAATGCACCCACA [CACACA_site2282] | 12.2 |
| TTTAAAAAATGTTATATTATATAATTAAAAAAAAAA [CACACA_negctrl_site1509] | 6.63 |
| GCAGCAGCATTTTCAGTGCATTATTATATTGTTCAT [GTGCAC_site9926] | 7.98 |
| ATATATAAATAAATAGTGCATTTTAATATTTAACGT | 9.27 |
| GTGTTGGGAAAAGGCATGCACTTTTTTTTTTTTTTT | 9.34 |
| TTTTTAAAATATTTAACACACAATTATAATGCATAA [CACACA_site3932] | 7.23 |
| AAATAAAAATTAAAAAAATAGAAACGAATTGAATGC [TGCATGCA_negctrl_site365] | 7.2 |
| TATATAATATATATAGTGCATAAGTTCAAAAGAATA [GTGCAC_site9805] | 8.73 |
| TAAAGATGAAATATCACACATATATAAATATATAAA [CACACA_site4580] | 6.69 |
| ATGGCATAAATATATGCACACACAAAAAAAAAAAAA [CACACA_site7902] | 7.06 |
| TTTTTCATATGACACACACACAAAAATAATGTGGAA [CACACA_site7692] | 6.99 |
| CATTTATATAAAGAATGTACACACAGAAATGCACAC [XGTACX_site4718] | 8.37 |
| GGACATTTTTATAAGGTGCACGGTTTTGATATTACT [GTGCAC_site9892] | 11.1 |
| TTTTTTGTTTGAATGGTGCATTTTGTAATTATATTT | 10.6 |
| TAGAATAAATTAATTACACACGGAATTATATATATA [CACACA_site1616] | 7.83 |
| ACACATTATAACAAGGTGCAATTTTTATACACATGT [GTGCAC_site9866] | 10.4 |
| AAATAAGAAAATCATAGTACATAGGAATAGAAGAAC [XGTACX_site3135] | 7.59 |
| ATATGTAAAATATGGTGTACAATCAAATAAAAAAAA [XGTACX_site6270] | 7.16 |
| CACACAGGTAAAAAGGTGCAGTTGAAATATTCCTCA [GTGCAC_site9730] | 11.1 |
| ATCAAAAAAAAAAAAAGTACACAAAATTTTTTATTA [XGTACX_site7986] | 6.88 |
| AACATATATAAATACACACACATATATATATGAAAT [CACACA_site4312] | 7.05 |
| TTGTTATTCCACCGTTGTACAGTTATATACATACAC [XGTACX_site8296] | 7.31 |

| Sequence | gcPBM binding intensity (ln) |
| --- | --- |
| AAAAAAAAAAAAAAAGCACACACCAATGAGCAGCTT [CACACA_site1845] | 7.62 |
| AAAAAAACATAACAAAATGAAACAAAACAAAAAGAA [GTGCAC_negctrl_site577] | 7.28 |
| TTGACAGGAACGTTGGTGCACGTACTGTTTTTCTTT [GTGCAC_site9389] | 10.7 |
| GTGTGCAAAAATTGTTGTACATTATATATAAAAAAA [XGTACX_site3246] | 7.79 |
| AAATACTGATTTGGTTGTACATGTGCACTATATAAC [XGTACX_site3795] | 11.4 |
| TGATATAAAATTAAAGTGCAAAAAAAAAATAAAAAA | 8.36 |
| CATTTTCATTTTAAGGTGCATTAATATTTATTTTAA [GTGCAC_site9437] | 10.4 |
| TATTTATATTTATACACACACACAAAAAAAAAAAAA [CACACA_site6817] | 7.22 |
| ATGAATATAATGAAGTGTACATAAAAATAATAAATA [XGTACX_site2481] | 7.11 |
| ATATTTTTATATGAGGTGCATATAATGACAATTAAG | 10.6 |
| ATTTAAAAGTTGGTAGTGCATTAAAAATAACAAAAA [GTGCAC_site9835] | 8.96 |
| TATGGAAGAAAATATACACACAAAAAAAAAAAATGG [CACACA_site4924] | 6.99 |
| TTGTTCTTTTGAAAGGTGCAAAAGAAAAATAATTAA | 11.2 |
| TATATAACCGAGTGCACACACAAAAAAAAAGTGAAC [CACACA_site6806] | 11.1 |
| TATATTTGAAATATATGTACTTATAATACAGTTTAA [XGTACX_site8039] | 6.94 |
| AAAAGTAACAAAGCTACACACATTTAAATAAACATA [CACACA_site1421] | 6.94 |
| TAAAAATATTTTCATTGTACATATATATAAATATAT [XGTACX_site1123] | 6.97 |
| AACACATAATAAAATTGTACCCAACATTTCTTTTGA [XGTACX_site8061] | 6.96 |
| TACAAATATATATGCACACACATATACATACATATA [CACACA_site2182] | 7.31 |
| AGACAATTTTTTAGTACACACATATAGATATATAAA [CACACA_site6832] | 7.39 |
| ATATTAAACAAACACACACACATATATATATATATA [CACACA_site3383] | 9.67 |
| GTTATAATTGAACTAGTGCATAAATATATTTTAATT [GTGCAC_site9851] | 9.01 |
| TTTGCACCGTTTAAGTGTACAGAATTATGACATATA [XGTACX_site6735] | 11.2 |
| TATTTTTTATATTTATTTATTTAAAGGAGCTTTTCT [GTGCAC_negctrl_site293] | 6.67 |

| Sequence | gcPBM binding intensity (ln) |
| --- | --- |
| AGGTGTATCATAAAATGTACATACATACATACATAA [XGTACX_site4479] | 7.02 |
| ATTATTATTATATATGCATGTAAAATATTAAAGTAC [TGCATGCA_site914] | 7.59 |
| TTTTAAAAAACAAACACACACGTAGAAAAAAAAAAA [CACACA_site4608] | 6.99 |
| AATATTTGTTAAAGAGGTACACCATTTGGTAGGGAA [XGTACX_site2165] | 7.06 |
| TAAATATATATATAAGTGCATTATATATATATATAA | 8.97 |
| CTTAATTTAATGAAATGTACATATAAAAATATTATA [XGTACX_site3303] | 7.11 |
| AATTATGCACAAATCACACATATAAAATAAAAAGTG [CACACA_site4474] | 7.87 |
| GTACATATATACATTACACACGGTTTGATTTAAAAA [CACACA_site3379] | 7.26 |
| ATTTTATATAATACATGTACAAAAGTTTAAATTTAT [XGTACX_site6196] | 7.13 |
| CGCACCCACAGACACACACACACATATATATATATA [CACACA_site2202] | 9.47 |
| ATAATAAAAATAAGAGAATAAAAATGCAATTTAATG [CACACA_negctrl_site878] | 6.81 |
| CTCATTTTGTTAATGGTGCAAAAAAAAAAAAAAAAA | 11 |
| AATAAATATCAATACACACACACAAAAGTGAATAAA [CACACA_site3763] | 6.99 |
| GGAACTTTTGGAGGTGCATGCGGAGCAATCTTTTCA [TGCATGCA_site454] | 10.6 |
| TTTTATCATCTTTTTACATTATGTATAAATATTTTC [CACACA_negctrl_site206] | 6.99 |
| ATGTTTTGTAAAATGATTAAATATTAAGATTCAATA [CACACA_negctrl_site1743] | 6.7 |
| CCCTATATAAATAGCTGTACATTTGAACATGTTCAG [XGTACX_site2187] | 6.97 |
| TAAATATAGGGTAATAGTACATAATTATATTCTTTT [XGTACX_site3883] | 6.76 |
| TTTTTGAGTGCACATACACACAGACATACATTTAAA [CACACA_site5813] | 11.5 |
| ATATCCATAATAAAAACATGCAACAGAAAAAAAAAA [TGCATGCA_site497] | 7.14 |
| ATATATATATATAGTGCACACTTAAGAATATAAAGA [CACACA_site4771] | 10.2 |
| TGCAAAAAATTCCACACACACACACGCATATAAATA [CACACA_site6696] | 7.27 |
| TAAAAGTATTCCTTTTGTACATATAATGAAAACAAT [XGTACX_site2069] | 6.8 |
| AAAAATATAATATAATGTACACATAAACAAAAAAAA [XGTACX_site3658] | 7.04 |

| Sequence | gcPBM binding intensity (ln) |
| --- | --- |
| AGGTATATATTACAAGTGCACTGTAAAATTAAAATT | 10.7 |
| AAATGTTGAAATGATACACACATATATATATATATA [CACACA_site2517] | 9.59 |
| TCCCCTTAATTTAAAACACACAAACAAATAAGTTAG [CACACA_site5973] | 6.91 |
| TATATATTTTTATGTGTGCACTGTTTCATAAAAGAA | 10.9 |
| ATAATTTCATAATACGTGCACATAATATATAAAAAA | 10.5 |
| TTGAAAAATCAGCACACACACAAATACATACATATT [CACACA_site7505] | 7.03 |
| TTTATTTATGTGTGGGTGCATATACGTATGATGTAT | 10.6 |
| TATAAATTTTGTTTAGCACACACACCGACATACATA [CACACA_site9033] | 7.28 |
| ATCATATATTATTTATGTACTTATTTATAATAATAT [XGTACX_site8257] | 7.06 |
| CTATAAATATTTTATTGTACACACTTTTTATGAATG [XGTACX_site6711] | 7.22 |
| AAAAAACGCACTCGTACACACATATTTTCTTTCTAA [CACACA_site3089] | 8.76 |
| TTTTTATTAAGACATGCATGGAAACGCACTATTTTA [TGCATGCA_site999] | 9.74 |
| AAGGATTACAAAAAAAGTACAAATGGATTTTTTCCC [XGTACX_site8905] | 6.84 |
| AAAAAAAAAAAATAAAGTACTAAATAATACATTATA [XGTACX_site6203] | 7.02 |
| TATCAATGGAAAATATATATTTGTATATATGTAATA [XGTACX_negctrl_site257] | 7.04 |
| TATATATTATAAAATTGTACATATATTAAATTTTTT [XGTACX_site5852] | 6.93 |
| TGTCGGCTTAGATTAGTGCACTGAAAAATGAAGTAT [GTGCAC_site9919] | 10.5 |
| TTTTGTTTATGTGTGCATTATATTATATTTTTTATT [TGCATGCA_negctrl_site146] | 7.83 |
| AGGTGTCATAGATGCACACAAAAGTAACACGCACCT [CACACA_site4418] | 9.65 |
| AATATCATTATATAAGTGCATTTTTTAAAAGATAAA [GTGCAC_site9479] | 9.12 |
| AAACATAAATTTTATTGTACATTATATAGAATTTTC [XGTACX_site576] | 6.81 |
